# Experimental data reported in PubChem BioAssay AID651642 (Sanford-Burnham Center for Chemical Genomics, 2012).
# Calls of active or inactive are those of the source.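 How the source made its calls: active means average half-effect concentration of 10 µM or less in every one of the four cell panels; inactive means the rest.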
# Tested on: H9c2
# Assay: cardiomyocyte survival under oxidative or metabolic stress – cell-based, panel, H9c2 and HL-1, H2O2, 2-deoxyglucose, ATP luminescence, SAR follow-up (AID 651642)
# Settings: H9c2/HL-1 cardiomyocyte 2-deoxyglucose damage, mean of runs, with 2-deoxyglucose
row,SMILES,outcome
1,COc1cc(-c2cc(C(=O)Nc3cccc(C(=O)N4CCOCC4)c3)c3ccccc3n2)cc(OC)c1OC,inactive
2,COc1ccc2c(c1OC)C(=O)N1c3ccccc3C(=O)N(Cc3ccccc3F)C21 (configuration not stated),inactive
3,COc1cc(-c2cc(C(=O)Nc3cccc(C(C)=O)c3)c3cc(F)ccc3n2)cc(OC)c1OC,inactive
4,COc1cc(-c2cc(C(=O)NCC(=O)Nc3ccc(C(C)=O)cc3)c3cc(C)ccc3n2)cc(OC)c1OC,active
5,CCOC(=O)c1cccc(NC(=O)c2cc(-c3cc(OC)c(OC)c(OC)c3)nc3ccccc23)c1,inactive
6,COc1cc(-c2cc(C(=O)Nc3cccc(C(=O)O)c3)c3ccccc3n2)cc(OC)c1OC,inactive
7,CCOC(=O)c1cccc(NC(=O)c2cc(-c3cc(OC)c(OC)c(OC)c3)nc3ccc(Cl)cc23)c1,inactive
8,COc1cc(-c2cc(C(=O)NCC(=O)Nc3cccc(C(C)=O)c3)c3cc(C)ccc3n2)cc(OC)c1OC,inactive
9,CCOC(=O)c1cccc(NC(=O)CNC(=O)c2cc(-c3cc(OC)c(OC)c(OC)c3)nc3ccccc23)c1,inactive
10,CCOC(=O)c1cccc(NC(=O)c2cc(-c3cc(OC)c(OC)c(OC)c3)nc3ccc(C)cc23)c1,inactive
11,CCOC(=O)c1cccc(NC(=O)CNC(=O)c2cc(-c3cc(OC)c(OC)c(OC)c3)nc3ccc(C)cc23)c1,active
12,CCOC(=O)c1cccc(NC(=O)c2cc(-c3cc(OC)c(OC)c(OC)c3)nc3cc(Cl)ccc23)c1,inactive
13,CCOC(=O)c1cccc(NC(=O)c2cc(-c3cc(OC)c(OC)c(OC)c3)nc3c(Cl)cccc23)c1,inactive
14,COc1ccc2c(c1OC)C(=O)N1c3ccccc3C(=O)N(Cc3ccccc3)C21 (configuration not stated),inactive
15,COc1cccc(CNC(=O)CNC(=O)c2cc(-c3cc(OC)c(OC)c(OC)c3)nc3ccccc23)c1,inactive
16,COc1ccccc1CN1C(=O)c2ccccc2N2C(=O)c3c(ccc(OC)c3OC)C12 (configuration not stated),inactive

row,SMILES,outcome
1,CCOC(=O)c1cccc(NC(=O)c2cc(-c3cc(OC)c(OC)c(OC)c3)nc3ccc(Br)cc23)c1,inactive
2,CCOC(=O)c1cccc(NC(=O)c2cc(-c3cc(OC)c(OC)c(OC)c3)nc3ccc(F)cc23)c1,inactive
3,COc1ccc2c(c1OC)C(=O)N1c3ccccc3C(=O)N(Cc3cccc(Br)c3)C21 (configuration not stated),inactive
4,COc1cc(-c2cc(C(=O)Nc3cccc(C#N)c3)c3ccccc3n2)cc(OC)c1OC,inactive
5,COc1ccc2c(c1OC)C(=O)N1c3ccccc3C(=O)N(Cc3ccc(F)cc3)C21 (configuration not stated),inactive
6,COc1cc(-c2cc(C(=O)NCC(=O)Nc3ccc(C(C)=O)cc3)c3cc(F)ccc3n2)cc(OC)c1OC,inactive
7,CCOC(=O)c1ccccc1NC(=O)c1cc(-c2cc(OC)c(OC)c(OC)c2)nc2ccccc12,inactive
8,COc1ccc2c(c1OC)C(=O)N1c3ccccc3C(=O)N(Cc3ccncc3)C21 (configuration not stated),inactive
9,COc1cc(-c2cc(C(=O)Nc3cccc(C(C)=O)c3)c3ccc(Cl)cc3n2)cc(OC)c1OC,inactive
10,CCOC(=O)c1cccc(NC(=O)CNC(=O)c2cc(-c3cc(OC)c(OC)c(OC)c3)nc3c(Cl)cccc23)c1,inactive
11,COc1cc(-c2cc(C(=O)NCC(=O)Nc3cccc(C(C)=O)c3)c3cc(F)ccc3n2)cc(OC)c1OC,active
12,CCOC(=O)c1ccc(NC(=O)c2cc(-c3cc(OC)c(OC)c(OC)c3)nc3ccccc23)cc1,inactive
13,COc1ccc(NC(=O)CNC(=O)c2cc(-c3cc(OC)c(OC)c(OC)c3)nc3ccccc23)cc1,inactive
14,COc1cc(-c2cc(C(=O)NCC(=O)Nc3ccc(C(C)=O)cc3)c3ccccc3n2)cc(OC)c1OC,inactive
15,CCOC(=O)c1cccc(NC(=O)CNC(=O)c2cc(-c3cc(OC)c(OC)c(OC)c3)nc3ccc(OC)cc23)c1,active
16,COc1cc(-c2cc(C(=O)Nc3cccc(C(=O)NCc4ccccc4)c3)c3ccccc3n2)cc(OC)c1OC,active
